Screening data as filed in PubChem.
Rows were chosen to be rich in hits. Some 3% of all compounds tested hit in one or more screens of this group.
GCN5L2 inh: GCN5L2 (KAT2A) acetyltransferase inhibition. Q92830. GCN5L2 HAT assay, ThioGlo1 CoA-SH fluorescence. Potency, µM (titrated, usually from 58.9 µM), for inactives: top-dose activity change, negative = inhibition, usual class: inhibitors. 0.21% of 390,000 active
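GCN5L2 (20nM final) in 50mM HEPES, 0.1mM EDTA pH 7.5, 0.01% Tween-20 was preincubated 15 min at room temperature with compound, then given ThioGlo1 (50uM), H3(1-25) peptide (75uM) and acetyl-CoA (70uM); CoA-thiol fluorescence (Ex340/Em540) was read at 0 and 20 min.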
PLK1 PBD inh: blocks phosphopeptide binding to human PLK1 polo-box domain. P53350. Plk1 PBD binding of FITC phosphopeptide, fluorescence polarization. Potency, µM, for the others: max response, negative = inhibition, hits mostly inhibitors. 2.8% of 360,000 active; further: series mostly up to about 57 µM; nearly all actives have a fitted effect of over 65% in size
12-LOX inh: ALOX12 (human) lipoxygenase inhibition. P18054. purified 12hLO, xylenol orange hydroperoxide absorbance. Potency, µM (series often up to 108 µM), without a hit: top-dose activity change, negative = inhibition, most hits filed as inhibitors. 1.1% of 580,000 active. AID 1671190
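Purified human 12hLO (150 nM final) in 25 mM Hepes, 0.01% Triton X-100, pH 7.0 was preincubated 15 min at room temperature with compound. Then 40 uM arachidonic acid was added, 30 min. Hydroperoxide was read by Fe-XO absorbance ratio 573/405 nm.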
VDR inh: blocks the human vitamin D receptor | Potency, µM, inactives show max response, negative = inhibition, actives largely listed as inhibitors | VDR-SRC2-3 peptide fluorescence polarization, 2 h | P11473 | 0.93% of 400,000 active
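Fluorescence polarization assay of small-molecule disruption of VDR binding to coregulator peptide SRC2-3. Compounds and controls pin-transferred, then read after 2 h incubation at ambient room temperature.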
* = called active by the depositor; [ ] = another dose, or the depositor's remark. The call rests on the fitted dose curve; in most records, active means well fitted curve in the direction sought with a large enough effect; inconclusive means small, poorly fitted or top-dose-only effect, or another doubt; inactive means no such curve, though single readings can be large; an effect the other way counts as inactive or inconclusive. On the % scale 0 is the no-effect control and ±100 the full control effect; potency means the concentration at half of the fitted maximal effect.

For N=C(N)c1ccc(OCc2ccncc2)cc1 the results were 12-LOX inh 8.91µM*.
`CCn1nc(C)c(CCNC(=O)Nc2ccc(OC)cc2OC)c1C` gave 12-LOX inh -6.2%.
Screening O=C(/C=C/c1ccccc1)CCN1CCCCC1 returned PLK1 PBD inh 6.7µM*, 12-LOX inh inconclusive and VDR inh 28.2µM*.
Screening COc1cc2c(cc1OC)/C(=C/C(=O)c1ccc(C)cc1)NCC2 returned GCN5L2 inh -6.1%, PLK1 PBD inh -12.4%, 12-LOX inh 86.1% and VDR inh 1.3%.
COc1ccc(S(=O)(=O)NC[C@@H]2C=C(C)[C@H](CC(=O)NCc3ccc(C#N)cc3)C[C@H]2C(C)C)cc1 was read as 12-LOX inh 35.5µM*.
`COc1ccc2c(c1)c(/C=C/c1cc[n+](C)cc1)cn2C` gave GCN5L2 inh -1.3%, PLK1 PBD inh 32.9%, 12-LOX inh 50.1µM* and VDR inh -2.7%.
CCOC(=O)/C(=C/c1ccc(OC(=O)c2ccccc2)cc1)C(C)=O was read as GCN5L2 inh -5.2%, PLK1 PBD inh 5.32µM*, 12-LOX inh inconclusive and VDR inh inconclusive.
For O=C(NC(=S)N1CCCC1)c1ccc(Cl)cc1 the results were GCN5L2 inh 0.7%, PLK1 PBD inh 1.7%, 12-LOX inh inconclusive and VDR inh 6.1%.
For Cc1ccc2c(c1)NC(=O)C(CC(=O)NCCCN1CCCCC1)O2 (stereo not drawn) the results were GCN5L2 inh -16.5%, PLK1 PBD inh -7.2%, 12-LOX inh 449.3% and VDR inh -2.3%.
For C=CC(C1=CC(=O)C=CC1=O)c1ccccc1 (stereo not drawn) the results were GCN5L2 inh -1.7% and VDR inh 35.5µM*.
`O=c1c2cc(F)ccc2sn1-c1ccccc1` gave GCN5L2 inh 1.12µM*, PLK1 PBD inh 1.06µM*, 12-LOX inh inconclusive and VDR inh 20µM*.
For Cc1ccc(CN(C(=O)COc2ccc(C)c(C)c2)C2CCS(=O)(=O)C2)o1 (stereo not drawn) the results were GCN5L2 inh 1.2%, PLK1 PBD inh 26.7µM*, 12-LOX inh 11.4% and VDR inh -27.1%.
For COc1ccc(Nc2nc3ccccc3c3nnc(C)n23)cc1Cl the results were GCN5L2 inh -8.8%, 12-LOX inh 3.16µM* and VDR inh -3.5%.
CC(C)NC(=O)CSc1nc(-c2ccccc2)[nH]c1S(=O)(=O)c1ccccc1 was read as 12-LOX inh 12.8%.
`Cc1cccc(N2CCN(C(=O)C(C)C)CC2)c1C` gave GCN5L2 inh -1.6%, PLK1 PBD inh 29.9µM*, 12-LOX inh -7.9% and VDR inh -6.0%.
Screening COC(=O)[C@@]1(Cc2ccc(OC)cc2)[C@@H]2C(=CC(=O)[C@H]2CC(=O)C(=O)N2CCCC2)CN1C(=O)c1ccccc1 returned GCN5L2 inh -4.3%, PLK1 PBD inh -7.3% and VDR inh 89.1µM*.
N/C(=N\O)c1ccc(NC(=O)c2ccc(Br)o2)cc1 was read as GCN5L2 inh -4.8%, PLK1 PBD inh 15µM*, 12-LOX inh -4.2% and VDR inh inconclusive.
Cc1cc(=S)n2ccccc2n1 was read as 12-LOX inh 20.4%.
Screening C=CCN1C(=O)/C(=C/c2ccc(-c3ccc(F)cc3)o2)SC1=S returned GCN5L2 inh 2.4%, PLK1 PBD inh -11.4%, 12-LOX inh 44.7µM* and VDR inh -16.4%.
Cc1cc(/C=C(/C#N)C(=O)OC(C)C)cc(C)c1OC(F)F was read as 12-LOX inh 40.1%.
Screening CN(C(=O)CSc1nc(-c2ccccc2)c(-c2ccccc2)o1)C1CCS(=O)(=O)C1 (stereo not drawn) returned GCN5L2 inh -7.5%, PLK1 PBD inh 29.9µM*, 12-LOX inh -5.3% and VDR inh -1.7%.
O=C(NC(=S)Nc1ccc2c(c1)OCCO2)c1ccccc1F was read as GCN5L2 inh -3.7%, PLK1 PBD inh -1.6%, 12-LOX inh -26.2% and VDR inh 23.3%.
O=S(=O)(c1ccccc1)N1CCN(S(=O)(=O)c2ccccc2)CC1 was read as VDR inh 2.8%.
O=C(Cc1ccc(F)cc1)N1CCC(c2nn(-c3ccc(Cl)cc3)c(=O)[nH]2)CC1 was read as 12-LOX inh 28.2µM*.
